Data reported in PubChem BioAssay (EPA / NIEHS).
Where “and” joins values, the source holds several entries; their conditions need not be identical. Equal entries are not always repeated. Inconclusive results are not listed. Some compounds were tested as several samples or in several runs, with calls that do not always agree. Calls of active or inactive are those of the source. How the source made its calls, unless noted: active means hit-call score of the fitted dose curve at least 0.9, where 1 is the maximum; inactive means score below 0.9.

Assays:
[1] = molecular target: human RAR-related Orphan Receptor beta (RORb), RORB (gene 6096) (UniProt Q92753); test: ATG_RORb_TRANS: Attagene TRANS-FACTORIAL HepG2 Assay for human RAR-related Orphan Receptor beta (RORb) (AID 2283010; active means hit-call score of the fitted dose curve at least 0.9, where 1 is the maximum)
human RAR-related Orphan Receptor beta (RORb), RORB (gene 6096), sequence (Q92753 whole entry, looked up, the tested form may be a part): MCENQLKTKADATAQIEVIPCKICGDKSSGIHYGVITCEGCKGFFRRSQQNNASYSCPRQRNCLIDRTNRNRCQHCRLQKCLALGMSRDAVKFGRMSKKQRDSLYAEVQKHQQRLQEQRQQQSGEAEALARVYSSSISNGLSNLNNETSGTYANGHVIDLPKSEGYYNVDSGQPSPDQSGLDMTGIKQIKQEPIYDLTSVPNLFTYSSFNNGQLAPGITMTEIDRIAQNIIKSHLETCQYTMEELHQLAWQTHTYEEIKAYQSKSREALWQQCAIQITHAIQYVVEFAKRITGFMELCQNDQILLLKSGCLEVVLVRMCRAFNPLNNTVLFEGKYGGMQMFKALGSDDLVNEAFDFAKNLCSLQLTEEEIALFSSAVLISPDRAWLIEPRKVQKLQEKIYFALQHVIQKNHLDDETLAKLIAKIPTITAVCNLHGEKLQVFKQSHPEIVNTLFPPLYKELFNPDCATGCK
Summary of the method: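 Multiplexed transcription-factor reporter assay: HepG2 cells transiently carrying NR-Gal4/GAL4-UAS constructs, 24 h treatment, mRNA quantified by RT-PCR plus capillary electrophoresis fluorescence; activity scored as induction over DMSO.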

[2] = molecular target: human RAR-related Orphan Receptor gamma (RORg), RORC (gene 6097) (UniProt P51449); test: ATG_RORg_TRANS: Attagene TRANS-FACTORIAL HepG2 Assay for human RAR-related Orphan Receptor gamma (RORg) (AID 2283011; active means hit-call score of the fitted dose curve at least 0.9, where 1 is the maximum)
human RAR-related Orphan Receptor gamma (RORg), RORC (gene 6097), sequence (P51449 whole entry, looked up, the tested form may be a part): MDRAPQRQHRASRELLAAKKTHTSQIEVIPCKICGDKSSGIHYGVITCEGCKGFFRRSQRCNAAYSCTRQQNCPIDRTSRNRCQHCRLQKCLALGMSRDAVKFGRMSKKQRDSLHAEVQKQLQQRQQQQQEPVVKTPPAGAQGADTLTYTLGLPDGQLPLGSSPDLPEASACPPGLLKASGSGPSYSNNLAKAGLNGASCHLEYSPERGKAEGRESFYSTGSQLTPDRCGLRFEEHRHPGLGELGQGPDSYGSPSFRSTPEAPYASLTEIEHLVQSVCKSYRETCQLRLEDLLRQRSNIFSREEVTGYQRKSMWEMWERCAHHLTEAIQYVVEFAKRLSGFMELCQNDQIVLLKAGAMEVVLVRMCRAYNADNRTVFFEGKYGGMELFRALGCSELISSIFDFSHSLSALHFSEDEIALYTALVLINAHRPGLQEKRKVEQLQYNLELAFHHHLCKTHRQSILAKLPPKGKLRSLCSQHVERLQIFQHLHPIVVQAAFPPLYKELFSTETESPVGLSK
Summary of the method: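 Transient MRTU transfection of HepG2 (TRANS format, exogenous NR-Gal4 chimera). 24 h dosing. Total RNA → oligo(dT) RT → PCR → 6-FAM labelling → HpaI cut → CE. Gain vs DMSO.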

[3] = molecular target: Retinoic acid receptor RXR-alpha (Homo sapiens) (UniProt P19793); test: ATG_RXRa_TRANS: Attagene TRANS-FACTORIAL HepG2 Assay for human Retinoid X Receptor alpha (RXRa) (AID 2283012; active means hit-call score of the fitted dose curve at least 0.9, where 1 is the maximum)
Retinoic acid receptor RXR-alpha (Homo sapiens), sequence (P19793 whole entry, looked up, the tested form may be a part): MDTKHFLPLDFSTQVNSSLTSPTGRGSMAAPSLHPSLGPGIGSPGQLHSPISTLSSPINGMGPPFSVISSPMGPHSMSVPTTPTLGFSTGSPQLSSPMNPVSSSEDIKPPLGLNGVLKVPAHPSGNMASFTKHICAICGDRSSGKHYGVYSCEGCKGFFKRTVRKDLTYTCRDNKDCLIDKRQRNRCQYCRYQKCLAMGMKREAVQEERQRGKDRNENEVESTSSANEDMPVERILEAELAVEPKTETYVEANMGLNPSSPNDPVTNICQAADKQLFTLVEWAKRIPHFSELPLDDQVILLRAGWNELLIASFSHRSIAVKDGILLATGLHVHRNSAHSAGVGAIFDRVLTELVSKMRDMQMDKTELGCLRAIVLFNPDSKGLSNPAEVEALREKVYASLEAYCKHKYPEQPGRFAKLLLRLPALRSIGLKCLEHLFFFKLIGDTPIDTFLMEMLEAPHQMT
Summary of the method: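 Chimeric NR-GAL4 trans-activation in HepG2, 24 h treatment; reporter transcripts quantified by fluorescence on capillary electrophoresis, analysed for upward change from DMSO.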

[4] = molecular target: human Retinoid X Receptor beta (RXRb), RXRB (gene 6257) (UniProt P28702); test: ATG_RXRb_TRANS: Attagene TRANS-FACTORIAL HepG2 Assay for human Retinoid X Receptor beta (RXRb) (AID 2283013; active means hit-call score of the fitted dose curve at least 0.9, where 1 is the maximum)
human Retinoid X Receptor beta (RXRb), RXRB (gene 6257), sequence (P28702 whole entry, looked up, the tested form may be a part): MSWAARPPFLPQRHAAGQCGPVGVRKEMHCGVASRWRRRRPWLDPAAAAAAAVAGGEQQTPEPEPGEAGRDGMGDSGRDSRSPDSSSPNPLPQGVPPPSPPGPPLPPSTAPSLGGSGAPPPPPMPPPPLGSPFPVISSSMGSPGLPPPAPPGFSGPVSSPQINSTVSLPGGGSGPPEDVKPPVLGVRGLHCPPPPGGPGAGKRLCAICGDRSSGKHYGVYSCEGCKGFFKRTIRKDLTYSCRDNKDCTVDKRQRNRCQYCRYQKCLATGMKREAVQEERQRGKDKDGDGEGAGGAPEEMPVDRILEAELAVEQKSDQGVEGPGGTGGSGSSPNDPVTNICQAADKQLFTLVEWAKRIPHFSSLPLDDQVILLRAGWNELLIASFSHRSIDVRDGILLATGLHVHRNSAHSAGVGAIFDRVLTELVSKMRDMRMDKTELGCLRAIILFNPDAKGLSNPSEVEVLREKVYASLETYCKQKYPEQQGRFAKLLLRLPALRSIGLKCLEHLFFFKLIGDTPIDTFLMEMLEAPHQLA
Summary of the method: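 After a 24 h incubation with test chemical, transfected HepG2 cells carrying NR-Gal4 fusions and GAL4-UAS reporter transcription units yield RNA whose reporter cDNA is FAM-labelled, HpaI-cut and sized by capillary electrophoresis; increases over DMSO are scored.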

[5] = molecular target: human Thyroid Receptor alpha (THRa1), THRA (gene 7067) (UniProt P10827); test: ATG_THRa1_TRANS: Attagene TRANS-FACTORIAL HepG2 Assay for human Thyroid Receptor alpha (THRa1) (AID 2283014; active means hit-call score of the fitted dose curve at least 0.9, where 1 is the maximum)
human Thyroid Receptor alpha (THRa1), THRA (gene 7067), sequence (P10827 whole entry, looked up, the tested form may be a part): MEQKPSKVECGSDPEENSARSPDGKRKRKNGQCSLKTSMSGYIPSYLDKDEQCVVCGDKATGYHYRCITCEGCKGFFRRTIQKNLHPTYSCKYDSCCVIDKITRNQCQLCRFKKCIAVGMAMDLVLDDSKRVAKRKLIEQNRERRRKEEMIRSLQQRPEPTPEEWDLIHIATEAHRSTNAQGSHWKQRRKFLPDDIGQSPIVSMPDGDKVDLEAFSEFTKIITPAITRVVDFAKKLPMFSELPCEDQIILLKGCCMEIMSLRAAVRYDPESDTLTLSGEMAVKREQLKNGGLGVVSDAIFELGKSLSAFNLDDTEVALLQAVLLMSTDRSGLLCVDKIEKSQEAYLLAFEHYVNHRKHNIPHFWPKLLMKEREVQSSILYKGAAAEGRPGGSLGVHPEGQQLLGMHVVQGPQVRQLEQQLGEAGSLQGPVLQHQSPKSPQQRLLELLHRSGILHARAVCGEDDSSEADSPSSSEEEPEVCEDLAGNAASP
Summary of the method: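 Transient HepG2 transfection, NR-Gal4 chimera driving GAL4-UAS reporters; 24 h compound exposure; total RNA, oligo(dT) RT, PCR, fluorescent primer extension, capillary electrophoresis. Upward direction vs DMSO control.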

[6] = read-out: E-selectin (Homo sapiens) (UniProt P16581); test: BSK_3C_Eselectin: BioMAP Diversity Plus: 3C Assay for Eselectin Biomarker Activity (AID 2283015); settings: primary human endothelial cells (HUVEC); actives raise or lower the signal;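 on outcome: cell surface E-selectin protein quantified by ELISA 24 h after dosing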
Summary of the method: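 HUVEC, 3C stimulation; compound exposure 24 h; E-selectin by ELISA; gain- or loss-of-signal fitted bidirectionally vs DMSO baseline.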

[7] = read-out: Interleukin-1 alpha (IL1a), IL1A (gene 3552); test: BSK_BE3C_IL1a: BioMAP Diversity Plus: BE3C Assay for Interleukin-1 alpha (IL1a) Biomarker Activity (AID 2283016); settings: primary human bronchial epithelial cells; actives raise or lower the signal
Summary of the method: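 Measured in human lung primary bronchial epithelial cells: IL-1a by ELISA at 24 h after dosing, with bidirectional fitting against DMSO.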

[8] = read-out: Monocyte Chemoattractant Protein-1 (MCP1), CCL2 (gene 6347); test: BSK_3C_MCP1: BioMAP Diversity Plus: 3C Assay for Monocyte Chemoattractant Protein-1 (MCP1) Biomarker Activity (AID 2283017); settings: primary human endothelial cells (HUVEC); actives raise or lower the signal
Summary of the method: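 HUVEC, 3C system; 24 h chemical exposure; MCP-1 by ELISA; bidirectional curve fit vs DMSO baseline.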

[9] = read-out: Monocyte Chemoattractant Protein-1 (MCP1), CCL2 (gene 6347); test: BSK_4H_MCP1: BioMAP Diversity Plus: 4H Assay for Monocyte Chemoattractant Protein-1 (MCP1) Biomarker Activity (AID 2283018); settings: primary human endothelial cells (HUVEC); actives raise or lower the signal
Summary of the method: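 Primary human umbilical vein endothelium is exposed to chemical for 24 h before MCP-1 is assayed by ELISA. Concentration-response fitted bidirectionally relative to DMSO.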

[10] = read-out: Human Leukocyte Antigen - DR isotype (HLADR), HLA-DRA (gene 3122); test: BSK_3C_HLADR: BioMAP Diversity Plus: 3C Assay for Human Leukocyte Antigen - DR isotype (HLADR) Biomarker Activity (AID 2283019); settings: primary human endothelial cells (HUVEC); actives raise or lower the signal;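 on outcome: ELISA of cell-surface HLA-DR on HUVEC 24 h after dosing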
Summary of the method: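 HUVEC, 3C stimulation, 24 h post-dose; HLA-DR by ELISA; bidirectional curve fit vs DMSO baseline; gain or loss of signal scored.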

[11] = read-out: Interleukin-8 (IL8), CXCL8 (gene 3576); test: BSK_3C_IL8: BioMAP Diversity Plus: 3C Assay for Interleukin-8 (IL8) Biomarker Activity (AID 2283020); settings: primary human endothelial cells (HUVEC); actives raise or lower the signal
Summary of the method: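 Using DMSO-treated wells as the baseline, bidirectional curve fitting was applied to ELISA-measured IL-8 from human umbilical vein endothelial cultures sampled 24 h after compound addition.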

[12] = read-out: Monokine induced gamma interferon (MIG), CXCL9 (gene 4283); test: BSK_3C_MIG: BioMAP Diversity Plus: 3C Assay for Monokine induced gamma interferon (MIG) Biomarker Activity (AID 2283021); settings: primary human endothelial cells (HUVEC); actives raise or lower the signal
Summary of the method: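 ELISA-measured MIG in dosed HUVEC 3C cultures at 24 h, analysed by bidirectional fitting with DMSO defining baseline activity.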

[13] = molecular target: human Vitamin D Receptor (VDR), VDR (gene 7421) (UniProt P11473); test: ATG_VDR_TRANS: Attagene TRANS-FACTORIAL HepG2 Assay for human Vitamin D Receptor (VDR) (AID 2283022; active means hit-call score of the fitted dose curve at least 0.9, where 1 is the maximum)
human Vitamin D Receptor (VDR), VDR (gene 7421), sequence (P11473 whole entry, looked up, the tested form may be a part): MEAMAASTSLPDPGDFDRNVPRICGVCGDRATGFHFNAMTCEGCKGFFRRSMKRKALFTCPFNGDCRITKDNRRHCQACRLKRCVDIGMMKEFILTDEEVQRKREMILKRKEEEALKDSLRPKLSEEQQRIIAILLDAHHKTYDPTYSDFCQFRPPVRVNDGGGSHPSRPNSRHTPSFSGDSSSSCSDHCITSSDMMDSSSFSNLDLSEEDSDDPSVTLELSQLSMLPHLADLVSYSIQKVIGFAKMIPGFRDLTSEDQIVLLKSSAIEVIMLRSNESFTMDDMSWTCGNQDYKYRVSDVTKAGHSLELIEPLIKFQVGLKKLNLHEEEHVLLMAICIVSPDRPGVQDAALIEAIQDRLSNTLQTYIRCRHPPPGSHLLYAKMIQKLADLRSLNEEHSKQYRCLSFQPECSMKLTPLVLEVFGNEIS
Summary of the method: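 RT-PCR/capillary electrophoresis read-out of reporter mRNA induction in transiently transfected HepG2; 24 h dosing; chimeric NR-Gal4 (TRANS format); gain-of-signal fit against DMSO baseline.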

[14] = BSK_3C_SRB: Viability Assessment in the BioMAP Diversity Plus: 3C Assay (AID 2283023); settings: primary human endothelial cells (HUVEC);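 further: cells read 24 h after compound dosing; fitted both ways against DMSO so a hit may be signal rise or drop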
Summary of the method: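 HUVEC, 24 h post-dose; 10% TCA fix, 0.1% SRB stain, A560 nm. Bidirectional curve fit vs DMSO negative control.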

[15] = read-out: Matrix Metallopeptidase 1 (MMP1), MMP1 (gene 4312); test: BSK_BE3C_MMP1: BioMAP Diversity Plus: BE3C Assay for Matrix Metallopeptidase 1 (MMP1) Biomarker Activity (AID 2283024); settings: primary human bronchial epithelial cells; actives raise or lower the signal
Summary of the method: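 In this multiplexed primary-cell system, human bronchial epithelium received chemicals for 24 h before an ELISA for MMP1. Values reflect bidirectional fits normalised to the DMSO baseline.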

[16] = BSK_3C_Vis: BioMAP Diversity Plus: 3C Assay for Morphology Visualization (AID 2283025); settings: primary human endothelial cells (HUVEC);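 further: fitted both ways so gain or loss versus DMSO counts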
Summary of the method: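 Light-microscopy morphology readout, 24 h exposure, human primary umbilical vein endothelium; analysed relative to DMSO with bidirectional fitting.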

[17] = read-out: Pselectin, SELP (gene 6403); test: BSK_4H_Pselectin: BioMAP Diversity Plus: 4H Assay for Pselectin Biomarker Activity (AID 2283026); settings: primary human endothelial cells (HUVEC); actives raise or lower the signal
Summary of the method: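 Bidirectional fits against DMSO gave the endpoint. Cells: primary human umbilical vein endothelium, chemical-treated for 24 h before ELISA detection of P-selectin.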

[18] = BSK_4H_SRB: Viability Assessment in the BioMAP Diversity Plus: 4H Assay (AID 2283027); settings: primary human endothelial cells (HUVEC);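 further: cells exposed to compound for 24 h before staining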;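 on AC50: curves fitted both ways versus DMSO so AC50 may be loss or gain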
Summary of the method: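 Cytotoxicity readout: sulforhodamine B (0.1%) staining of total protein after 10% TCA fixation, measured at 560 nm in human umbilical vein endothelium at 24 h. DMSO set the baseline; fitting was bidirectional.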

[19] = BSK_BE3C_SRB: Viability Assessment in the BioMAP Diversity Plus: BE3C Assay (AID 2283028); settings: primary human bronchial epithelial cells;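 on AC50: fitted both ways so AC50 may mark signal gain or loss versus DMSO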
Summary of the method: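 Primary human bronchial epithelium; chemical dosing, 24 h; 10% TCA fix, 0.1% SRB stain, A560; bidirectional fit vs DMSO baseline.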

[20] = read-out: Thrombomodulin, THBD (gene 7056); test: BSK_3C_Thrombomodulin: BioMAP Diversity Plus: 3C Assay for Thrombomodulin Biomarker Activity (AID 2283029); settings: primary human endothelial cells (HUVEC); actives raise or lower the signal
Summary of the method: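 In a multiplexed primary-cell system, human umbilical vein endothelium received chemical and was assayed 24 h later for thrombomodulin by ELISA. Parallel cultures were SRB-stained (0.1% SRB after 10% TCA fixation, read at 560 nm) to flag cytotoxicity.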

E-selectin (Homo sapiens), sequence (P16581 whole entry, looked up): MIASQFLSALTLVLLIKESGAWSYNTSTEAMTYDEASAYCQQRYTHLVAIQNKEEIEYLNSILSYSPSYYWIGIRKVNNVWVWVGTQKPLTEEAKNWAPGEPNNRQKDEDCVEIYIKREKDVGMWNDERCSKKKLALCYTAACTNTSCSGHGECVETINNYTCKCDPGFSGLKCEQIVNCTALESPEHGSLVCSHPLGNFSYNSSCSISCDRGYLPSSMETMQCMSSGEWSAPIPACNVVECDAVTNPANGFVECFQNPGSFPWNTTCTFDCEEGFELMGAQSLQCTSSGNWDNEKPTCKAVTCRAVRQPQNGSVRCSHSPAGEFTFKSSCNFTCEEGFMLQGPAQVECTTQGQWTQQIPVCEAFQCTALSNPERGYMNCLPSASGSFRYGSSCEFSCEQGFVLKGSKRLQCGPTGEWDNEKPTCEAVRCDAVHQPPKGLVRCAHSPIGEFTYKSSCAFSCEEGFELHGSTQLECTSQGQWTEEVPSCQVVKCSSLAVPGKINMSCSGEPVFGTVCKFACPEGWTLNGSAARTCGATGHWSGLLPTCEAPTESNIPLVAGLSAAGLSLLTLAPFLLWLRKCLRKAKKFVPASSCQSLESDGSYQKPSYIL

CNC(=O)/C=C(\C)OP(=O)(OC)OC
outcome [1]: inactive | outcome [3]: inactive | outcome [6]: inactive | outcome [7]: inactive | outcome [9]: inactive | outcome [10]: inactive | outcome [11]: inactive | outcome [12]: inactive | outcome [13]: inactive | outcome [14]: inactive | outcome [15]: inactive | outcome [16]: inactive | outcome [17]: inactive | outcome [18]: inactive | outcome [19]: inactive | outcome [20]: inactive

COP(=S)(OC)Oc1ccc(SC)c(C)c1
outcome [1]: inactive | outcome [3]: inactive | outcome [4]: inactive | outcome [6]: inactive | AC50 [7]: 5.15 µM (active) | outcome [9]: inactive | outcome [10]: inactive | outcome [11]: inactive | outcome [12]: inactive | outcome [13]: inactive | AC50 [15]: 3.97 µM (active) | outcome [16]: inactive | outcome [17]: inactive | AC50 [18]: 5.31 µM (active) | AC50 [19]: 23.2 µM (active) | outcome [20]: inactive

CNC(=O)CSP(=S)(OC)OC
outcome [1]: inactive | outcome [2]: inactive | outcome [6]: inactive | outcome [7]: inactive | outcome [8]: inactive | outcome [9]: inactive | outcome [10]: inactive | outcome [11]: inactive | outcome [12]: inactive | outcome [13]: inactive | outcome [14]: inactive | outcome [15]: inactive | outcome [16]: inactive | outcome [17]: inactive | outcome [18]: inactive | outcome [19]: inactive | outcome [20]: inactive

CC(C)(C)C(O)C(Oc1ccc(Cl)cc1)n1cncn1 (stereo not given)
outcome [1]: inactive | outcome [2]: inactive | outcome [3]: inactive | outcome [5]: inactive | AC50 [6]: 3.36 µM (active) | outcome [6]: inactive | outcome [7]: inactive | outcome [9]: inactive | AC50 [10]: 5.49 µM (active) | outcome [10]: inactive | outcome [11]: inactive | outcome [12]: inactive | outcome [13]: inactive | outcome [14]: inactive | outcome [16]: inactive | outcome [17]: inactive | outcome [18]: inactive | outcome [19]: inactive | outcome [20]: inactive

O=C(O)CCCOc1ccc(Cl)cc1Cl
outcome [1]: inactive | outcome [2]: inactive | outcome [3]: inactive | outcome [6]: inactive | outcome [7]: inactive | outcome [9]: inactive | outcome [10]: inactive | outcome [11]: inactive | outcome [12]: inactive | outcome [13]: inactive | outcome [14]: inactive | outcome [16]: inactive | outcome [17]: inactive | outcome [18]: inactive | outcome [19]: inactive | outcome [20]: inactive
